Test results published in PubChem BioAssay (NCI).
The panel holds about 83,000 compounds, 20% with a hit somewhere; the sample as a whole holds those more often.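 Testing used 96-well plates and a 48-hour single-concentration exposure. Example: -40 means 40% of the starting cells died.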 A number with no mark means an inactive call. Active and inactive are the calls of the source. Rule for the calls: active = growth percent below 10; inactive = the rest.

Key:
Assay in all cases: NCI-60 one-dose screen, 48 h (100 = growth as untreated, 0 = no growth, -100 = all killed)
Details in all cases: 10 µM unless noted
HCT-15 colon = system: HCT-15 colon
HT29 colon = system: HT29 colon
SNB-75 CNS = system: SNB-75 CNS
SNB-19 CNS = system: SNB-19 CNS
U251 CNS = system: U251 CNS
PC-3 prostate = system: PC-3 prostate
SK-MEL-5 melanoma = system: SK-MEL-5 melanoma
UACC-62 melanoma = system: UACC-62 melanoma
LOX IMVI melanoma = system: LOX IMVI melanoma
SK-MEL-28 melanoma = system: SK-MEL-28 melanoma

SMILES	growth (HCT-15 colon)	growth (HT29 colon)	growth (SNB-75 CNS)	growth (SNB-19 CNS)	growth (U251 CNS)	growth (PC-3 prostate)	growth (SK-MEL-5 melanoma)	growth (UACC-62 melanoma)	growth (LOX IMVI melanoma)	growth (SK-MEL-28 melanoma)
COc1cc(NC(=O)c2cncnc2Nc2ccc3c(ccn3Cc3ccccn3)c2)cc(OC)c1	30.7%	11.7%	-3.17% (active)	58.3%	45.9%	38.2%	35.4%	58.1%	39.9%	63.8%
COc1cc(/C=C/C(=O)/C=C(O)/C=C/c2ccc(OC(=O)C34CC5CC(CC(C5)C3)C4)c(OC)c2)ccc1OC(=O)C12CC3CC(CC(C3)C1)C2	99.3%	104%	90%	101%	104%	101%	105%	98.8%	95.3%	100%
COc1ccc2c(c1)c(-c1nc(-c3c[nH]c4ncccc34)cs1)cn2CCO	32%	54.5%	31.7%	82.4%	53.2%	49%	58.4%	58.4%	42.8%	78.5%
CCCCCCCCCCCCCCCCCCOc1ccccc1CC(=O)NCC[N+]1(C)CCCCC1	95.7%	12.8%	61.4%	36.7%	16.3%	8.74% (active)	82.1%	44.6%	53.6%	76.2%
O=C(Nc1cnc(Nc2ccc(N3CCOCC3)nc2)nc1Oc1ccc(C(F)(F)F)cc1)c1ccncc1	96.9%	101%	89.8%	91.1%	92.1%	97.4%	95.3%	94.1%	86%	95.8%
CCN1C(=O)N(CC)C2C1NN=c1s/c(=C3\C(=O)N(CCC(C)C)c4ccccc43)c(=O)n12 (stereo not given)	14.6%	4.19% (active)	21.6%	23.3%	8.16% (active)	28.9%	8.16% (active)	18.5%	19.2%	59.9%
N#Cc1cncc(-c2ccc3ncnc(Nc4cccc(Cl)c4)c3c2)c1	77.9%	66.8%	65.5%	63.3%	62.1%	63.5%	75.4%	81.7%	91.1%	81.8%
CC1=C2[C@@H](CC1)[C@]1(C)O[C@@](C3CCCCC3)(C[C@H]1OC(=O)CO)[C@H]2OC(=O)/C=C/c1ccccc1	77.9%	62.7%	72.6%	91.4%	73.9%	53.2%	87.3%	62.5%	82.6%	101%
CCN1CCN(CC(=O)Nc2ccc(-c3cn4c(n3)sc3cc(Oc5ccnc(C(=O)NC)c5)ccc34)cc2)CC1	77.3%	-21.8% (active)	82.9%	98.6%	64.8%	65.8%	88.3%	66.9%	-80.4% (active)	74.6%
CC1C(/C=N/NC(N)=S)C(C#N)(C#N)C1(C#N)C#N (stereo not given)	109%	110%	92.7%	101%	102%	92.9%	104%	96.9%	109%	116%
C=C1C(=O)O[C@H]2[C@H]1CC/C(Cn1cc(CCC)nn1)=C\CC[C@@]1(C)O[C@@H]21	-1.47% (active)	-9.05% (active)	75.8%	73.3%	73.7%	64.4%	53.1%	4.67% (active)	-29.3% (active)	7.96% (active)
CC[N+]1(CC)CC[N+]2(CCCC(C)CC2)CC1 (stereo not given)	104%	99.7%	115%	102%	111%	96.6%	104%	100%	105%	104%
COc1ccc(CNc2c3ccccc3nc3ccccc23)c(OC)c1	26%	13.8%	64.5%	33.5%	41.8%	47.1%	70.3%	54.5%	17.7%	69.3%
CN1CCN(Cc2ccc(NC(=O)c3cncc(C#Cc4cnc(N)c5ncccc45)c3)cc2C(F)(F)F)CC1	-30.2% (active)	-50.2% (active)	-76.8% (active)	44.3%	-37.6% (active)	13.6%	-91.9% (active)	6.71% (active)	-83.6% (active)	-86.8% (active)
O=C(/C=C(O)/C=C/c1cccc2[nH]ccc12)/C=C/c1cccc2[nH]ccc12	61.5%	38.4%	92.2%	72.6%	45.2%	66.8%	76%	68%	63.7%	97.6%
CC(C)N1C(=O)/C(=c2\sc3n(c2=O)C2C(NN=3)N(C)C(=O)N2C)c2ccccc21 (stereo not given)	37.8%	31.3%	4.34% (active)	61.9%	48.2%	55%	48.8%	33.4%	56.6%	64%
CCCCCCCCCCCCCCCCCC1=NC(C)(C)CN1CC(C)O (stereo not given)	10.3%	-4.49% (active)	97.8%	85.3%	74%	53.4%	100%	105%	-83.1% (active)	105%
C#CC#CC#CC#CC#CC#CC#CC#CC[C@@H]1OC[C@@H](COC(=O)O[C@@H](C(=O)O[C@H]2C[C@@]3(O)[C@@H](OC(=O)c4ccccc4)[C@@H]4[C@]5(OC(C)=O)CO[C@@H]5C[C@H](O)[C@@]4(C)C(=O)[C@H](OC(C)=O)C(=C2C)C3(C)C)[C@@H](NC(=O)c2ccccc2)c2ccccc2)O1	11%	101%	90.1%	14.9%	96.3%	11.1%	22.1%	25.2%	22.2%	55.4%
COc1ccc2c(c1)c(-c1nc(-c3c[nH]c4ncccc34)cs1)cn2CCCN1CCOCC1	13.7%	-12.9% (active)	21.4%	54.4%	16.3%	18.2%	31.6%	44.1%	17%	-54.1% (active)
S=c1nc2oc(-c3ccccc3)c(-c3ccccc3)c2c(/N=C\c2ccco2)[nH]1	85.6%	98.3%	74.2%	95.2%	91.4%	85.8%	94.6%	90.9%	92.9%	109%
O=C(Nc1ccccc1O)c1ccc(CNC(=O)c2ccsc2Nc2ccnc(C(F)(F)F)c2)cc1	28%	28.7%	47.8%	52.3%	1.39% (active)	14.5%	-8.81% (active)	9.79% (active)	34.5%	51.3%
COc1ccc(/C=C/C(=O)c2cc3c(N)c(C(=O)Nc4cccc(Cl)c4C)sc3nc2C)cc1	5.62% (active)	-2.08% (active)	21.3%	5.32% (active)	-20% (active)	22.7%	-28.9% (active)	26.9%	-44.6% (active)	43.7%
COc1cc(C2C(C(=O)OCc3ccccc3)=C(C)NC(C)=C2C(=O)OCc2ccccc2)cc(OC)c1OC	23.4%	12.3%	46.2%	42.5%	31.3%	9.87% (active)	8.07% (active)	30.2%	29.9%	41.1%
CC1CCN(C(=O)CCCl)c2ccccc21 (stereo not given)	102%	102%	87.9%	96.7%	102%	103%	104%	89.7%	91%	109%
COC(=O)C(Cc1ccccc1)NC(=O)c1ccc(NC(=O)c2[nH]c(C)c(Cl)c2Cl)c(OC(C)C)c1 (stereo not given)	40.5%	58%	62.6%	42.8%	22.3%	11.4%	97.7%	90.6%	34.1%	102%
O=C1c2ccccc2C(=O)c2c1c(C(=O)NCc1ccccc1)c1ccccn21	114%	80.6%	94.9%	93.9%	93.6%	95.4%	99.6%	92.2%	103%	113%
